Test results reported in PubChem BioAssay (NCI).
The panel holds about 83,000 compounds, 20% with a hit somewhere; the sample as a whole holds those more often.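 In brief: 96-well plates, 48 h treatment, single concentration, percent growth endpoint.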 A number with no mark means an inactive call. The source made the active and inactive calls. The calls were made as follows: active = growth percent below 10; inactive = the rest.

What was measured:
Test in all cases: NCI-60 one-dose screen, 48 h (100 = growth as untreated, 0 = no growth, -100 = all killed)
Details in all cases: 10 µM unless noted
T-47D breast = system: T-47D breast
BT-549 breast = system: BT-549 breast
MDA-MB-435 melanoma = system: MDA-MB-435 melanoma
SW-620 colon = system: SW-620 colon
MCF7 breast = system: MCF7 breast
HCC-2998 colon = system: HCC-2998 colon
KM12 colon = system: KM12 colon
MDA-MB-468 breast = system: MDA-MB-468 breast
HCT-116 colon = system: HCT-116 colon

SMILES | growth (T-47D breast) | growth (BT-549 breast) | growth (MDA-MB-435 melanoma) | growth (SW-620 colon) | growth (MCF7 breast) | growth (HCC-2998 colon) | growth (KM12 colon) | growth (MDA-MB-468 breast) | growth (HCT-116 colon)
C#CCOc1ccc(/C=N/Nc2nc(-c3cc4cc(Br)ccc4oc3=O)cs2)cc1OC | 51.1% | 48.5% | 78.7% | 77.6% | 41.9% | 39.6% | 51.1% | 26.8% | –
COc1c(F)ccc(C(=O)Nc2ccc3nc(NC(=O)C4CCCN(S(=O)(=O)c5ccc(C#N)cc5)C4)sc3c2)c1F (centres undefined) | 61.9% | 75.8% | 105% | 102% | – | 119% | 96.3% | 86.2% | 74%
CC12CC[C@@H]3[C@]4(C)COC(c5cn[nH]c5-c5cccc(Br)c5)O[C@@H]4CC[C@@]3(C)[C@@H]1CC(C1=CCOC1=O)O2 (some centres undefined) | 17.7% | -3.03% (active) | 36.1% | 48.5% | – | 35.6% | 13.5% | 17.4% | 15.3%
COc1ccc(-c2nc3cc(C)ccc3n2CC(=O)N=Nc2c(O)[nH]c3ccc(Br)cc23)cc1 | -2.62% (active) | -41.5% (active) | 2.16% (active) | 9.98% (active) | – | 22.7% | 11.5% | -46.6% (active) | -69.6% (active)
COc1ccc(-c2ccnc(SCc3cc4ccccc4[nH]c3=O)n2)cc1OC | -5.29% (active) | -58.3% (active) | 14.8% | 48.8% | – | 5.44% (active) | 33.7% | -8.96% (active) | 2.06% (active)
Cc1cc2c(cc1Cl)C(=O)/C(=C/c1ccc(F)cc1)O2 | 69.1% | 85% | 106% | 111% | 37.9% | 117% | 92.7% | 91.1% | –
COc1c(F)ccc(C(=O)Nc2ccc3nc(NC(=O)C4CCCN(S(=O)(=O)c5ccc(Cl)cc5)C4)sc3c2)c1F (centres undefined) | 52.6% | 62.4% | 101% | 97.2% | – | 103% | 78.7% | 80.2% | 65.3%
CCCCSc1nc(Nc2ccc(S(N)(=O)=O)cc2)c(C#N)c(-c2ccc(Cl)cc2)n1 | 75.5% | 96.1% | 56.2% | 37.3% | – | 64% | 74.7% | 76% | 1.12% (active)
O=C(N1c2ccccc2Sc2ccccc21)n1ccc2cccnc21 | 27.7% | 60.2% | 19.7% | 58.4% | – | 85.1% | 49.2% | 51.8% | 34.9%
Clc1cccc(N/N=C/c2c[nH]c3ccc(Br)cc23)n1 | 22% | -6.46% (active) | -0.779% (active) | 6.71% (active) | – | -9.69% (active) | 4.64% (active) | -10.3% (active) | 8.25% (active)
CC1=C(C#N)C2=NNCC(c3ccccc3)=NN2C(c2ccccc2)=C1 | 98.8% | 104% | 106% | 98% | – | 118% | 107% | – | 101%
C=C1CCC2C3(C)COC(c4ccco4)OC3CCC2(C)C1CC(Sc1ccccc1)C1=CCOC1=O (centres undefined) | 77.3% | 5.74% (active) | 54.1% | 34.8% | 23.1% | 57% | 71.9% | 17% | –
O=C(Cn1c2c(sc1=O)[C@H]1[C@@H](O)[C@@H](O)[C@H](O)[C@@H]1CS2)N1CCOCC1 | 93.6% | 99.3% | 101% | 107% | 98.4% | 111% | 103% | 105% | –
CC(=O)OC[C@@]1(C)C2CC[C@]3(C)C(CC=C4C5CC(C)(C)CC[C@]5(C(=O)Nc5ccc(C)cc5)CC[C@]43C)[C@@]2(C)C[C@@H](OC(C)=O)[C@@H]1OC(C)=O (some centres undefined) | 17.5% | 51.3% | 48.8% | 40.5% | 25.6% | 44.8% | 51.9% | 8.22% (active) | –
CC(=O)Nc1cccc(-c2nc3cc(-c4ccc(O)cc4)ccc3n2C)c1 | 9.44% (active) | -8.08% (active) | 11.1% | 79.3% | 6.65% (active) | 88.2% | 37.5% | 7.83% (active) | –
